From PubChem BioAssay (EPA / NIEHS)
“And” between values parts separate entries of the source, which are not always exact repeats. Equal values may be shown once. Records with an inconclusive call do not appear. Where a structure was tested more than once in an assay, its records may differ in their call. The source made the active and inactive calls. The calls were made as follows: active = hit-call score of the fitted dose curve at least 0.9, where 1 is the maximum; inconclusive = response in the unintended direction; inactive = score below 0.9.

Target: Retinoic acid receptor RXR-alpha (Homo sapiens) (UniProt P19793)
Assay: OT_NURR1_NURR1RXRa_0480: Odyssey Thera (OT) 8-hour HEK293T Protein Complementation Assay for Nurr1/retinoid X receptor (RXR) (AID 2283385)
Procedure: OT_NURR1_NURR1RXRa_0480 is a cell-based assay that uses HEK293T, a human kidney cell line, with measurements taken at 8 hours after chemical dosing in a 384-well plate.OT_NURR1_NURR1RXRa_0480 is one of one assay component(s) measured or calculated from the OT_NURR1_NURR1RXRa_0480 assay. It is designed to make measurements of protein fragment complementation, a form of binding reporter, as detected with fluorescence intensity signals by Protein-fragment Complementation technology.Data from the assay component OT_NURR1_NURR1RXRa_0480 was analyzed into 1 assay endpoint. This assay endpoint, OT_NURR1_NURR1RXRa_0480, was analyzed in the positive analysis fitting direction relative to DMSO as the negative control and baseline of activity. Using a type of binding reporter, measures of receptor for gain-of-signal activity can be used to understand the binding at the pathway-level as they relate to the gene RXRA. Furthermore, this assay endpoint can be referred to as a primary readout, because the performed assay has only produced 1 assay endpoint. To generalize the intended target to other relatable targets, this assay endpoint is annotated to the nuclear receptor intended target family, where the subfamily is non-steroidal.
Protein-fragment complementation assay, or PCA, is a method for the identification and quantification of protein-protein interactions. In the PCA, the proteins of interest ("bait" and "prey") are each covalently linked to fragments of a third protein (e.g. DHFR, which acts as a "reporter"). Interaction between the bait and the prey proteins brings the fragments of the reporter protein in close proximity to allow them to form a functional reporter protein whose activity can be measured.

Sequence of Retinoic acid receptor RXR-alpha (Homo sapiens) (P19793 whole entry, looked up): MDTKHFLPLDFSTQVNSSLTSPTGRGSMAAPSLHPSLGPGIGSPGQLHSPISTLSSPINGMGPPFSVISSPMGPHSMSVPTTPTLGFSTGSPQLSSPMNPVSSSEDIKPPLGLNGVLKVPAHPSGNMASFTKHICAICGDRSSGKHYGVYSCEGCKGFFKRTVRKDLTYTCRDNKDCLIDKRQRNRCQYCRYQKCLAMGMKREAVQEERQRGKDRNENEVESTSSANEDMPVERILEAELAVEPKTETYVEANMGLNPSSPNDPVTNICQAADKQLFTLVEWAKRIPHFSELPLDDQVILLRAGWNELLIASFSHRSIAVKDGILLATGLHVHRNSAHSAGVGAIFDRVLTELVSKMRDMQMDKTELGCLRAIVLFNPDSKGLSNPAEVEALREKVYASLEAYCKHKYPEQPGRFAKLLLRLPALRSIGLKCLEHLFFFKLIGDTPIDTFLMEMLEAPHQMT

Row | SMILES | AC50 | outcome
1 | CCOC(=O)COc1ccc2c(c1)CC(NCC(O)c1cccc(Cl)c1)CC2 (stereo not given) | 154 nM (active) and 591 nM (active) | 
2 | Cc1ccc(S(=O)(=O)O)cc1C |  | inactive
3 | C1N2CN3CN1CN(C2)C3 |  | inactive
4 | COc1ccc(-n2nc(C(F)F)cc2-c2ccc(S(C)=O)cc2)cc1 (stereo not given) |  | inactive
5 | CN(C)c1ccc(N=NS(=O)(=O)O)cc1 |  | inactive
6 | CC(C)=CCCC(C)=CC=O |  | inactive
7 | COCCOCCOCCOC |  | inactive
8 | O=c1n(CC2CO2)c(=O)n(CC2CO2)c(=O)n1CC1CO1 (stereo not given) | 50 µM (active) and 34.7 µM (active) | 
9 | CC(=O)OC[C@H]1O[C@@](COC(C)=O)(O[C@H]2O[C@H](COC(C)=O)[C@@H](OC(C)=O)[C@H](OC(C)=O)[C@H]2OC(C)=O)[C@@H](OC(C)=O)[C@@H]1OC(C)=O |  | inactive
10 | CC1(C)C(=O)N(Br)C(=O)N1Br |  | inactive
11 | CCCCC(CC)COC(=O)c1ccc(C(=O)OCC(CC)CCCC)cc1 (stereo not given) |  | inactive
12 | CC(C)c1cccc(C(C)C)c1N1C(=O)c2ccc(O)cc2C1=O | 35.4 µM (active) | inactive
13 | On1ccccc1=S |  | inactive
14 | CCCCCCc1ccc(O)cc1O |  | inactive
15 | Cn1cnc([N+](=O)[O-])c1Sc1ncnc2nc[nH]c12 |  | inactive
16 | COC(=O)c1ccccc1O |  | inactive
17 | CCOCCOCCOCCO |  | inactive
18 | O=C(NS(=O)(=O)/C=C/c1ccccc1)c1ccc(F)cc1Cl | 27.4 µM (active) | 
19 | CC[C@H]1OC(=O)[C@H](C)[C@@H](O[C@H]2C[C@@](C)(OC)[C@@H](O)[C@H](C)O2)[C@H](C)[C@@H](O[C@@H]2O[C@H](C)C[C@H](N(C)C)[C@H]2O)[C@](C)(O)C[C@@H](C)C(=O)[C@H](C)[C@@H](O)[C@]1(C)O |  | inactive

Row | SMILES | AC50 | outcome
20 | Nc1nc2ncc(CNc3ccc(C(=O)N[C@@H](CCC(=O)O)C(=O)O)cc3)nc2c(=O)[nH]1 |  | inactive
21 | Oc1ccc2c(c1)-c1ccccc1C2 |  | inactive
22 | CCOC(=O)CC(CC(=O)OCC)(OC(C)=O)C(=O)OCC |  | inactive
23 | Nc1ccc(Nc2ccccc2)cc1 |  | inactive
24 | CC(C)=CCC/C(C)=C/CO |  | inactive
25 | CC1=CC(=O)CC(C)(C)C1 |  | inactive
26 | O=P(OC(CCl)CCl)(OC(CCl)CCl)OC(CCl)CCl |  | inactive
27 | O=C1CCC(N2C(=O)c3ccccc3C2=O)C(=O)N1 (stereo not given) |  | inactive
28 | COC(=O)c1c(Cl)c(Cl)c(C(=O)OC)c(Cl)c1Cl | 68.6 µM (active) | inactive
29 | O=C(O)CCN(C1(C(=O)NO)CCCC1)S(=O)(=O)c1ccc(Oc2ccc(F)cc2)cc1 |  | inactive
30 | CCCN(C1CCN(C(=O)C2CCNCC2)CC1)[C@@H]1CCc2ccc(OC)cc2C1 | 87.3 µM (active) | 
31 | CCOCCO |  | inactive
32 | O=C(OC[C@H]1O[C@@H](OC(=O)c2cc(O)c(O)c(OC(=O)c3cc(O)c(O)c(O)c3)c2)[C@H](OC(=O)c2cc(O)c(O)c(OC(=O)c3cc(O)c(O)c(O)c3)c2)[C@@H](OC(=O)c2cc(O)c(O)c(OC(=O)c3cc(O)c(O)c(O)c3)c2)[C@@H]1OC(=O)c1cc(O)c(O)c(OC(=O)c2cc(O)c(O)c(O)c2)c1)c1cc(O)c(O)c(OC(=O)c2cc(O)c(O)c(O)c2)c1 | 20.5 µM (active) | inactive
33 | Cc1ccc(O)cc1 |  | inactive
34 | CC(C)(O)c1coc(S(=O)(=O)NC(=O)Nc2c3c(cc4c2CCC4)CCC3)c1 |  | inactive
35 | CC[C@H]1CC[C@H](NCc2cc3c(cc2OC)[C@H]2C[C@H]2C(=O)N3C)[C@H](c2ccccc2)N1 |  | inactive
36 | CC(=O)OCCC(C)C |  | inactive
37 | O=C(O)CC(O)C(=O)O (stereo not given) |  | inactive
